Test results from ChEMBL document CHEMBL3988442, “University of Dundee, Small-Polar-MMV Screening Library” (2021).
For some of these results: Measured potencies and affinities stand elsewhere.

Tests used:
Parameters in all cases: scale not given: direction of the effect not stated beside the values
[1] = molecular target: Protein translocase subunit SecA (Escherichia coli (strain K12)) (UniProt P10408); assay: Assay to Identify E. coli SecA ATPase Inhibitors; type: functional; conditions: 30 µM
Protein translocase subunit SecA (Escherichia coli (strain K12)), sequence (P10408 whole entry): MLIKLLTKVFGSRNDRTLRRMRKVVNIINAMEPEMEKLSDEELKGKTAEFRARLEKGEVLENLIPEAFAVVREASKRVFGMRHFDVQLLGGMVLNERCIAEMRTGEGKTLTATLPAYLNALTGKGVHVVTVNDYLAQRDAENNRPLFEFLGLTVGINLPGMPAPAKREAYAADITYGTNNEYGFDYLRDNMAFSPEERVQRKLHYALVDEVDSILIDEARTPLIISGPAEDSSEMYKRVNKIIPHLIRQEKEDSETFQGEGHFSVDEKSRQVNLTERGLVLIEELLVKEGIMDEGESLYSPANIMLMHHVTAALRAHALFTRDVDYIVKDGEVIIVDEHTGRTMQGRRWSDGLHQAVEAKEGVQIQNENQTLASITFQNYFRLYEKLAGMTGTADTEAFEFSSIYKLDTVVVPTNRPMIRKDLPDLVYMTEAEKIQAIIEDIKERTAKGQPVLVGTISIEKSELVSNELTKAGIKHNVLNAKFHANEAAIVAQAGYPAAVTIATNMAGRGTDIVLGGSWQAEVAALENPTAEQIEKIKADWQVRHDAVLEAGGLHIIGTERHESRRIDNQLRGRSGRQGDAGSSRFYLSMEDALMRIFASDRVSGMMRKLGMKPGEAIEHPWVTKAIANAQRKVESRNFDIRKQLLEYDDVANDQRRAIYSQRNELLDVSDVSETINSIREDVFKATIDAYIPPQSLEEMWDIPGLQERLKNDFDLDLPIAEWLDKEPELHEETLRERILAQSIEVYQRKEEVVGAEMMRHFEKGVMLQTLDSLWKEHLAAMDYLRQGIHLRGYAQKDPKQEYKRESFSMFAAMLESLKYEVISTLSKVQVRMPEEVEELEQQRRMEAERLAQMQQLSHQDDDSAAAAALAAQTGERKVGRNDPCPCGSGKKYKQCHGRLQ

[2] = molecular target: T1, Ubiquitin-activating enzyme e1, putative (Leishmania donovani (strain BPK282A1)) (UniProt E9BSI1); assay: Leishmania donovani Ubiquitin Activating Enzyme (LdE1); type: functional; conditions: 30 µM
T1 sequence (whole entry): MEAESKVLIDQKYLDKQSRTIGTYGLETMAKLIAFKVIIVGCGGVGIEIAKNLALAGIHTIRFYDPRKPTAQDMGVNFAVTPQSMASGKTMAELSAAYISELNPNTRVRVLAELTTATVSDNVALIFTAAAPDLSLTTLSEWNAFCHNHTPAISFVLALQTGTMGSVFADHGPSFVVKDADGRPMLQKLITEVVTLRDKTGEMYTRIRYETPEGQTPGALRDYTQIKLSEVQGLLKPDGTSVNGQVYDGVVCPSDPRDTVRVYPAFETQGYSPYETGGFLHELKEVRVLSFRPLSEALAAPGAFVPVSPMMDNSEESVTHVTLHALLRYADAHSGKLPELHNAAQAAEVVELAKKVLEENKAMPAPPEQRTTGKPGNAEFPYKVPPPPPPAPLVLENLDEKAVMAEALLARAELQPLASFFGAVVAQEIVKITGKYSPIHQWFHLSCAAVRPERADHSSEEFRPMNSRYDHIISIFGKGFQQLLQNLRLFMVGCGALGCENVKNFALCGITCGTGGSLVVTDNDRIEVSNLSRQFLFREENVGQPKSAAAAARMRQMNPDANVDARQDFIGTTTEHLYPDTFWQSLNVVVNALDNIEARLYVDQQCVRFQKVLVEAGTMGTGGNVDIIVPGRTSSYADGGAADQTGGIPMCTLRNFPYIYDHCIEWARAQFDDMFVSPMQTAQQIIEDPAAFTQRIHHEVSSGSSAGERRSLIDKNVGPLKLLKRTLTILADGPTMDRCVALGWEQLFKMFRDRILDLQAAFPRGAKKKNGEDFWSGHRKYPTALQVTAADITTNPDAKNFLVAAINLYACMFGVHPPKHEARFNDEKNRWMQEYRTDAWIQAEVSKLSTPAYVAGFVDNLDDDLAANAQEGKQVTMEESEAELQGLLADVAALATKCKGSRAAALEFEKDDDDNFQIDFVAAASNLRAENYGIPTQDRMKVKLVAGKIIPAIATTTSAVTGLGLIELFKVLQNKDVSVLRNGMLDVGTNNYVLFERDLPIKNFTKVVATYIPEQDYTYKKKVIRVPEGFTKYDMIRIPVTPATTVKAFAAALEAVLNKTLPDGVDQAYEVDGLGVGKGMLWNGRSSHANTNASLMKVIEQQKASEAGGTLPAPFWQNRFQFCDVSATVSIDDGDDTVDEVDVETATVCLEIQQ

[3] = molecular target: AMP-activated protein kinase, AMPK (Homo sapiens) (UniProt P54646+O43741+P54619+Q9UGJ0+Q9Y478+Q13131+Q9UGI9); assay: AMP-dependent Kinase enzyme assay. An in vitro enzyme assay that detects ADP turnover that is directly proportional to AMPK activity. This uses naive AMPK that is activated during the assay with MK-8722; type: functional; conditions: 30 µM
[4] = molecular target: Sialic acid-binding Ig-like lectin 9 (Homo sapiens) (UniProt Q9Y336); assay: Hs-Siglec9 ALPHAscreen SOP 20170721; conditions: 10 µM
Sialic acid-binding Ig-like lectin 9 (Homo sapiens), sequence (Q9Y336 whole entry): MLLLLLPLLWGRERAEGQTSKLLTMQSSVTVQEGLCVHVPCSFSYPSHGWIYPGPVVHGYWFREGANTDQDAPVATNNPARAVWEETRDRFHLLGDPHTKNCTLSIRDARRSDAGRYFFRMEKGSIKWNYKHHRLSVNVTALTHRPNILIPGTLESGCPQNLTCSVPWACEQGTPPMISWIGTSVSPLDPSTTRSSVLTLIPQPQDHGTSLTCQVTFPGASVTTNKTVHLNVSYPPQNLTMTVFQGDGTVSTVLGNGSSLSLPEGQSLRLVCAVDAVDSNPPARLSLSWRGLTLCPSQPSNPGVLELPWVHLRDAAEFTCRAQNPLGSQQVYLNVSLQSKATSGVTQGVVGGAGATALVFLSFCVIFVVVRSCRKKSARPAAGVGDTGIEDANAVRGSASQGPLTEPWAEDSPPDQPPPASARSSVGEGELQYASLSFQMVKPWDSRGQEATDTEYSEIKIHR

[5] = tested on: Trypanosoma cruzi; assay: Trypanosoma cruzi phosphomannomutase and mannose-1-phosphate guanylyltransferase assay; type: functional; conditions: 10 µM
[6] = molecular target: T2, Arginase-2, mitochondrial (Homo sapiens) (UniProt P78540); assay: in vitro enzyme assay to detect the production of urea directly proportional to the activity of Arginase II; type: functional; conditions: 33.3 µM; also: in the data most compounds retested in dose-response had high values
T2 sequence (whole entry): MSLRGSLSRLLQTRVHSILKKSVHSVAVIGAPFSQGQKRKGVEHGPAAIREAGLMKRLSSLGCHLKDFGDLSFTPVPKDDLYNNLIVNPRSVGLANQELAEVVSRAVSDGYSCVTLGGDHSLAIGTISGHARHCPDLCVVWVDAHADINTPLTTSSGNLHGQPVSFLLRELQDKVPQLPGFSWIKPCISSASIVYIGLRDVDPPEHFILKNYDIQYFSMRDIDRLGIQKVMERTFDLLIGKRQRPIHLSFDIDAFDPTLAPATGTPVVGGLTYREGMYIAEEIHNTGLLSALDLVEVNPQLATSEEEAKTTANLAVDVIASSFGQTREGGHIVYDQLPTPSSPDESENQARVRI

[7] = molecular target: T3, Proteasome subunit beta (Trypanosoma cruzi) (UniProt O96673); assay: Trypanosoma cruzi proteasome chymotrypsin-like activity (TcProtChymo) assay.; also: in the data most compounds retested in dose-response had high values; type: functional; conditions: 9.37 µM
T3 sequence (whole entry): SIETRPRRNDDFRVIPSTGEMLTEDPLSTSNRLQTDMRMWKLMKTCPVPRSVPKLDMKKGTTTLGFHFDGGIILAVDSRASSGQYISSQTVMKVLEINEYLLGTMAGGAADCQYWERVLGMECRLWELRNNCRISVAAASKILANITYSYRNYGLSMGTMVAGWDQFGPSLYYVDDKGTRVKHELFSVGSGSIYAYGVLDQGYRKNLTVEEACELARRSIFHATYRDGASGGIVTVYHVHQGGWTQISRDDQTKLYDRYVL

[8] = species: Homo sapiens; assay: To identify inhibition of the IFN signalling (Jak-Stat) pathway via expression of an eGFP reporter gene under the control of an IFN-stimulated response element (ISRE) containing MxA promoter.; type: functional; conditions: 30 µM
[9] = molecular target: T4, Tyrosyl-tRNA synthetase, putative (Trypanosoma cruzi (strain CL Brener)) (UniProt Q4DSP6); assay: Trypanosoma cruzi tyrosyl tRNA synthetase (TcYRS) _High Tyrosine SOP; type: functional; conditions: 30 µM; also: in the data most compounds retested in dose-response had high values
T4 sequence (whole entry): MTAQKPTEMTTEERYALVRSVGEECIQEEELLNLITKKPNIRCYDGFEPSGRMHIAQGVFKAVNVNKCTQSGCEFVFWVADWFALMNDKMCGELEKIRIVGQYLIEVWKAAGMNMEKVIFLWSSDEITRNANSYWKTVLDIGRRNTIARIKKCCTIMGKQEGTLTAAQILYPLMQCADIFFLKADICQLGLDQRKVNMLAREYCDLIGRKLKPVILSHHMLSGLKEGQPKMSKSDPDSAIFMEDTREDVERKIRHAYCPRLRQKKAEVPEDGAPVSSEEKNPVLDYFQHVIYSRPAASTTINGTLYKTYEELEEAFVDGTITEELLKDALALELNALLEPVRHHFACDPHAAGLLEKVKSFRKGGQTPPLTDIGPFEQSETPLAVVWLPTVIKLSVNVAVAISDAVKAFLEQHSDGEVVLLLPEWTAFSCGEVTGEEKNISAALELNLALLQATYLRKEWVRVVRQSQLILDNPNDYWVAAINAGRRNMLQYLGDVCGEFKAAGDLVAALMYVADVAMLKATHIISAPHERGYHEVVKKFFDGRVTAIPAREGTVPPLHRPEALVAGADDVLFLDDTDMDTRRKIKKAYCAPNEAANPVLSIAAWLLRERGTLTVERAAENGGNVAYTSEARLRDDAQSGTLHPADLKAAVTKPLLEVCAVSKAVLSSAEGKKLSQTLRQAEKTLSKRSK

[10] = molecular target: T4, Tyrosyl-tRNA synthetase, putative (Trypanosoma cruzi (strain CL Brener)); assay: Trypanosoma cruzi tyrosyl tRNA synthetase (TcYRS) SOP; type: functional; conditions: 30 µM
[11] = molecular target: Chromo domain-containing protein 1 (Saccharomyces cerevisiae (strain ATCC 204508 / S288c) (Baker's yeast)) (UniProt P32657); assay: ScCHD-1 Enzyme Inhibition Assay; type: functional; conditions: 30 µM; also: in the data most compounds retested in dose-response had high values
Chromo domain-containing protein 1 (Saccharomyces cerevisiae (strain ATCC 204508 / S288c) (Baker's yeast)), sequence (P32657 whole entry, the tested form may be a part): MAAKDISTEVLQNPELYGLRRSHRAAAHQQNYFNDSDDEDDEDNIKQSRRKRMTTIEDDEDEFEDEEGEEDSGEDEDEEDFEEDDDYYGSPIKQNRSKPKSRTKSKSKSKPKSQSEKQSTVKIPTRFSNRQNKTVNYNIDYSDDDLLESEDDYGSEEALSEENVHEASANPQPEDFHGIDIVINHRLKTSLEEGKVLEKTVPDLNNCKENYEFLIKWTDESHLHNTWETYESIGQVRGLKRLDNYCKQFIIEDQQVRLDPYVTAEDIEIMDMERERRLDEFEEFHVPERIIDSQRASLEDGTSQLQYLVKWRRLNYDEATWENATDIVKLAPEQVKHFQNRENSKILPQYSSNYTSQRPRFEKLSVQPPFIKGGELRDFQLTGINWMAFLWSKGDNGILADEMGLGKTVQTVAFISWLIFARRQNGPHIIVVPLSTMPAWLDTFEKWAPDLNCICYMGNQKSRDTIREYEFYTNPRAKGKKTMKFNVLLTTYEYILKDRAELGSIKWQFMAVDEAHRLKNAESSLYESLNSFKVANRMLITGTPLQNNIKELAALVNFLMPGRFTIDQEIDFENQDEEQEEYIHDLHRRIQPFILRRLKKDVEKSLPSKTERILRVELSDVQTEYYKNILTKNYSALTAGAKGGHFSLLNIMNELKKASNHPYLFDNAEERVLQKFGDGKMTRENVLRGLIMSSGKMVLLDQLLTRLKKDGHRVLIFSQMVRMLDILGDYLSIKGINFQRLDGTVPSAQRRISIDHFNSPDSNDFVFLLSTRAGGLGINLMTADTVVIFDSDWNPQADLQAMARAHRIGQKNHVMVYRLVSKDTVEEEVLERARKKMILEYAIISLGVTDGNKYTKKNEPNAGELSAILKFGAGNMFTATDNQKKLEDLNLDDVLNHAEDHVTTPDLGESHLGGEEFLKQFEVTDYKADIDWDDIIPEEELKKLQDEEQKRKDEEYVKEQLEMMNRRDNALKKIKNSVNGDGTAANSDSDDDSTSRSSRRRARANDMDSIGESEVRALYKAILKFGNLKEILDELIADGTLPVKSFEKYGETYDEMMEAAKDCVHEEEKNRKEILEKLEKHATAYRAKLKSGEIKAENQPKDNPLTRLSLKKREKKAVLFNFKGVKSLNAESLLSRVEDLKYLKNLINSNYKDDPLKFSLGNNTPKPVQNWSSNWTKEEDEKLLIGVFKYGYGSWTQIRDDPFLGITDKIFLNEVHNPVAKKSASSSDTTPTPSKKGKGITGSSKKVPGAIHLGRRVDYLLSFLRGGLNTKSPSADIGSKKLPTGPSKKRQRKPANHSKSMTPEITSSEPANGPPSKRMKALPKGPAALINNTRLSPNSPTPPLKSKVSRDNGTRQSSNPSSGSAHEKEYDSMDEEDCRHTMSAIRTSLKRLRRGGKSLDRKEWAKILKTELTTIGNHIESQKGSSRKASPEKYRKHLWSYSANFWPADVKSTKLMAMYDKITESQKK

| SMILES | Percent Effect [1] | Percent Effect [2] | Percent Effect [3] | Percent Effect [4] | Percent Effect [5] | Percent Effect [6] | Percent Effect [7] | Percent Effect [8] | Percent Effect [9] | Percent Effect [10] | Percent Effect [11] |
| --- | --- | --- | --- | --- | --- | --- | --- | --- | --- | --- | --- |
| CN(C)c1ccc(CCNC(=O)NCc2ccc(N(C)C)nc2)cc1 | -3.23% | 13.5% | 0.0846% | 11.2% | 1.98% | -5.21% | -4.14% | 5.54% | 7.39% | 18.5% | -9.13% |
| COc1ccc(NCc2nc(=O)n(CCC(C)C)[nH]2)cc1 | -3.47% | 10.5% | 11.6% | 5.94% | -0.0974% | -8.28% | 8.92% | -19% | 4.25% | 10.4% | -2.13% |
| COc1ccc(-c2nc(CN3CCN(CCO)CC3)co2)cc1 | -2.39% | 20.8% | -11.9% | -1.67% | 8.8% | 4.98% | 15.2% | 29% | 5.83% | 24.4% | -9.19% |
| O=C(Cn1cc(I)cn1)N1CCCC1 | 0.0934% | -1.33% | -2.19% | 10.5% | 2.55% | -2.64% | 7.02% | 20.5% | 5.29% | 5.13% | -2.75% |
| CN(C)Cc1ccnc(C2CCCN2Cc2cc[nH]n2)n1 (stereo not given) | -6.5% | -6.76% | 10.3% | -1.81% | -1.78% | -1.16% | 6.08% | -0.845% | 3.23% | 3.9% | 1.51% |
| CC(C)(C)NC(=O)NC(=O)CNC(C)(C)c1ccc2c(c1)OCCO2 | -5.89% | 13.5% | -6.92% | 1.3% | 0.472% | -4.01% | 6.67% | 11.6% | 4.43% | 13.6% | -5.2% |
| CC(NC(=O)CSCC#N)c1cccc(NC(=O)c2ccccc2)c1 (stereo not given) | -6.35% | 15.8% | -4.8% | 13.9% | 4.76% | 1.08% | 8.38% | 12.6% | 5.42% | 23.5% | -7.99% |
| CCc1ncc2c(n1)CN(Cc1nc(C)c(C)o1)CC2 | -3.48% | 2.74% | -53% | -5.63% | -1.76% | 6.82% | 9.94% | 10.1% | 5.38% | 10% | -5.18% |
| CN(C)CCNC(=O)c1cc(-c2cnc(N3CCCC3)nc2)cn1C | -6.55% | 5.33% | 9.86% | -3.71% | -0.197% | -1.17% | 0.0881% | 45.6% | 0% | -6.41% | -10.7% |
| CN1CCN(C(=O)c2cnc3c(cnn3C3CCCC3)c2)CC1 | -5.03% | 12.7% | -2.67% | -0.596% | 8.78% | 5.7% | 1.72% | -7.07% | 5.42% | 16.5% | -5.9% |
| COC1CCN(C(=O)c2c(Cl)c3ccccc3n2C)CC1 | -5.47% | 5.33% | 0.805% | 8.11% | 3.41% | 5.21% | 16.2% | -7.49% | 3.83% | 11.1% | -5% |
| Cc1ccc(S(=O)(=O)NC(=O)c2c(C)noc2C(C)C)cc1C | -2.23% | 10.5% | -4.09% | 2.28% | 1.07% | -3.55% | 10.6% | -1.83% | 3.19% | 10.4% | -1.79% |
| Fc1ccc(CN2CCC(c3n[nH]c4nccnc34)CC2)cc1F | -3.35% | 9.46% | 4.38% | -4.91% | 0.593% | -1.16% | 19.8% | 7.61% | 1.07% | 6.49% | -18.1% |
| CC(=O)N1CCCC1c1cccc(Cc2ccccc2F)n1 (stereo not given) | -3.38% | -9.46% | 3.81% | -1.05% | -2.77% | -1.62% | -1.25% | 26.6% | -4.3% | -9.09% | 3.67% |
| CC(=O)Nc1cccc(OCCNC(=O)N(C)Cc2ccco2)c1 | -4.59% | 2.63% | 7.27% | -2.99% | 1.46% | -4.73% | 6.62% | -1.59% | 4.25% | 0% | -3.97% |
| CN(Cc1nccs1)c1nc(-c2ccccn2)nc2c1CCNCC2 | -3.65% | -1.39% | -0.513% | -2.23% | 4.57% | -2.21% | 8.95% | 11.4% | 10.5% | 12.8% | -1.22% |
| O=C(CCNS(=O)(=O)c1ccccc1)NCc1ccoc1 | -5.05% | 5.33% | -0.901% | 7.78% | 7.11% | -0.521% | 12% | 12.9% | 8.2% | 16.1% | -4.93% |
| N#Cc1ccc(CNCC2CCN(CCO)CC2)cc1 | -1.19% | 5.48% | -0.789% | -1.57% | -7.05% | 5% | 9.58% | 11.5% | 0% | 10% | -2.99% |
| O=C(CCc1cccnc1)N(Cc1ccsc1)CC1CCCO1 (stereo not given) | -1.63% | -2.7% | -0.366% | -2.41% | 1.93% | 1.91% | 10.3% | -6.2% | 1.59% | 7.32% | -3.52% |
| O=C(NCc1cccc2cccnc12)N1CCC(n2cncn2)CC1 | -2.83% | 6.33% | 9.77% | 5.48% | -5.03% | 2.37% | -0.515% | 12.1% | 9.38% | 7.59% | -4.9% |
